Laboratory results as given in PubChem BioAssay (EPA / NIEHS).
Inconclusive results are not listed. Activity calls are given as the source filed them. Rule for the calls: active = hit-call score of the fitted dose curve at least 0.9, where 1 is the maximum; inconclusive = response in the unintended direction; inactive = score below 0.9.

Legend:
[1] = Tanguay_ZF_120hpf_MORT_legacy: (Legacy) Oregon State University Tanguay Lab 120 Hour Post-fertilization zebrafish Assay for Mortality (AID 2283633)
In short: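 Dechorionated Tropical 5D wild-type zebrafish embryos, one per well from 6 hpf, static exposure in 0.64% DMSO at 28C until 120 hpf. Mortality scored as binary by brightfield microscopy at 24 and 120 hpf.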

[2] = Tanguay_ZF_120hpf_AXIS_legacy: (Legacy) Oregon State University Tanguay Lab 120 Hour Post-fertilization zebrafish Assay for Body Axis Malformation (AID 2283635);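 for AC50: potency for an increased fraction of larvae scored with body axis malformation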
In short: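 Dechorionated wild-type Tropical 5D zebrafish embryos, one per well, statically exposed from 6 hpf to 120 hpf at 28C in 0.64% DMSO final. Body axis malformation scored present/absent by brightfield microscopy at 120 hpf; dead embryos excluded.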

[3] = Tanguay_ZF_120hpf_SNOU_legacy: (Legacy) Oregon State University Tanguay Lab 120 Hour Post-fertilization zebrafish Assay for Snout Malformation (AID 2283637)
In short: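 Tropical 5D wild-type zebrafish embryos, dechorionated with pronase at 4 hpf, were exposed singly from 6 hpf to 120 hpf statically at 28C in 0.64% DMSO. Snout malformation was scored present/absent by brightfield microscopy, fitted against DMSO.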

[4] = Tanguay_ZF_120hpf_JAW_legacy: (Legacy) Oregon State University Tanguay Lab 120 Hour Post-fertilization zebrafish Assay for Jaw Malformation (AID 2283638)
In short: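 Dechorionated Tropical 5D wild-type zebrafish embryos, one per well, exposed statically from 6 hpf to 120 hpf at 28C in 0.64% DMSO. Jaw malformation was scored by brightfield microscopy as present or absent. It was not scored in dead embryos.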

[5] = Tanguay_ZF_120hpf_OTIC_legacy: (Legacy) Oregon State University Tanguay Lab 120 Hour Post-fertilization zebrafish Assay for Otic Vesicle Malformation (AID 2283639)
In short: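 Otic vesicle malformation is read as a yes/no morphology call at 120 hpf. Exposure is static at 28C with 0.64% (vol/vol) DMSO; embryos that die are excluded from non-mortality endpoints.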

[6] = Tanguay_ZF_120hpf_PE_legacy: (Legacy) Oregon State University Tanguay Lab 120 Hour Post-fertilization zebrafish Assay for Pericardial Edema (AID 2283640);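 for AC50: potency for increased incidence of pericardial edema versus DMSO baseline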
In short: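 Tropical 5D wild-type zebrafish embryos were statically exposed until 120 hpf at 28C, with 0.64% DMSO final. Pericardial edema was scored by brightfield as present or absent; endpoints were not scored in dead embryos.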

[7] = Tanguay_ZF_120hpf_PFIN_legacy: (Legacy) Oregon State University Tanguay Lab 120 Hour Post-fertilization zebrafish Assay for Pectoral Fin Malformation (AID 2283648);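 note: each larva judged yes or no for fin defect by brightfield with dead larvae skipped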
In short: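 Tropical 5D wild-type embryos, dechorionated with pronase at 4 hpf, were placed singly in wells at 6 hpf and statically exposed until 120 hpf at 28C, sealed and dark, with 0.64% (vol/vol) final DMSO; pectoral fin malformation scored present/absent.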

[8] = Tanguay_ZF_120hpf_CFIN_legacy: (Legacy) Oregon State University Tanguay Lab 120 Hour Post-fertilization zebrafish Assay for Caudal Fin Malformation (AID 2283649)
In short: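 Dechorionated Tropical 5D wild-type embryos, one per well from 6 hpf, static exposure to 120 hpf at 28C in 0.64% DMSO. Caudal fin malformation scored by brightfield as present/absent; not scored in dead embryos.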

[9] = Tanguay_ZF_120hpf_YSE_legacy: (Legacy) Oregon State University Tanguay Lab 120 Hour Post-fertilization zebrafish Assay for Yolk Sac Edema (AID 2283634);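 for AC50: actives raise the incidence of yolk sac edema above the DMSO baseline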
In short: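 Dechorionated Tropical 5D wild-type zebrafish embryos were exposed statically, one per well, from 6 to 120 hpf at 28C in 0.64% DMSO. Yolk sac edema was scored present/absent by brightfield at 120 hpf, and dead embryos were excluded.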

[10] = Tanguay_ZF_120hpf_EYE_legacy: (Legacy) Oregon State University Tanguay Lab 120 Hour Post-fertilization zebrafish Assay for Eye Malformation (AID 2283636);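 note: binary presence or absence of eye malformation scored by brightfield in 120 hpf larvae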
In short: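 Dechorionated wild-type Tropical 5D zebrafish embryos were exposed statically from 6 hpf, one per well, to 120 hpf at 28C in sealed, foil-covered plates with 0.64% DMSO. Eye malformation was scored present/absent by brightfield microscopy against DMSO controls.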

Measured: AC50

CCOCN(C(=O)CCl)c1c(C)cccc1CC
active: [2] 39 µM
not listed: [9] | [10]
inactive: all other assays above

O=C(O)CCCOc1ccc(Cl)cc1Cl
active: [9] 42.6 µM | [2] 48.7 µM | [6] 24.2 µM
not listed: [5] | [7]
inactive: all other assays above

OCCOc1ccccc1
not listed: [5] | [10]
inactive: all other assays above

CC(C)OC(=O)Nc1cccc(Cl)c1
active: [3] 34.2 µM | [6] 37.7 µM
not listed: [4]
inactive: all other assays above

CC1(c2ccc(Oc3ccccc3)cc2)OC(=O)N(Nc2ccccc2)C1=O (configuration not stated)
not listed: [6]
inactive: all other assays above

COP(=O)(OC)OC=C(Cl)Cl
not listed: [4]
inactive: all other assays above

O=[N+]([O-])c1c(Cl)c(Cl)c(Cl)c(Cl)c1Cl
not listed: [1]
inactive: all other assays above

CNC(=O)Oc1ccccc1OC(C)C
not listed: [10]
inactive: all other assays above

CC1(C)C(C=C(Cl)Cl)C1C(=O)OC(C#N)c1ccc(F)c(Oc2ccccc2)c1 (configuration not stated)
not listed: [5]
inactive: all other assays above

O=C(NC(=O)c1c(F)cccc1F)Nc1ccc(OC(F)(F)C(F)OC(F)(F)F)c(Cl)c1 (configuration not stated)
not listed: [2]
inactive: all other assays above
